{"source": "PubChem BioAssay (NCATS)", "note": "Several values for one entry are separate records, joined by “and”; a condition that tells them apart may be missing. Identical values can stand only once. Inconclusive results are not listed. Some compounds were tested as several samples or in several runs, with calls that do not always agree. Activity calls are given as the source filed them. Calls follow the shape of the dose curve; as a rule, active = well fitted cell-killing curve with a large enough effect; inconclusive = small, poorly fitted or top-dose-only effect, or effect the other way; inactive = no such curve, though single readings can be large or run the other way. Potency is read from the fitted curve at half-maximal effect.", "data": [{"assay": "Viability qHTS for spleen associated tyrosine kinase inhibitor (SYKi) drug resistant MV4-11 cells (AID 1963824); also: nearly all actives have a fitted effect of over 35% in size", "settings": "SYKi-resistant MV4-11 viability, CellTiter-Glo, 72 h; series mostly up to 45 µM; viability, % of control: at the top concentration", "in_short": "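SYK-inhibitor-resistant MV4-11 AML cells were seeded at 500 per well onto compound and cultured 72 hours (37 °C, 5% CO2). CellTiter-Glo was then added, and after 10 min at room temperature, luminescence gave viability.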", "values": [{"smiles": "CC(C)c1c(C(=O)Nc2ccccc2)c(-c2ccccc2)c(-c2ccc(F)cc2)n1CC[C@@H](O)C[C@@H](O)CC(=O)O", "Potency": "2.11 µM (active) and 1.09 µM (active) and 910 nM (active)"}, {"smiles": "Nc1cc(=O)[nH]c(N)n1", "viability, % of control": "78.1% (inactive)"}, {"smiles": "CCCCNc1ncc2c(-c3ccc(F)cc3)nn(CC3CCC(N)CC3)c2n1", "note": "(stereo not given)", "Potency": "0.0112 µM (active)"}, {"smiles": "CC(C)c1cc(CNc2nc(Nc3cc(C4CC4)[nH]n3)cc(N3CCN(C)CC3)n2)on1", "Potency": "0.0231 µM (active)"}, {"smiles": "COc1cc(-c2ccc(=O)[nH]n2)ccc1OC(F)F", "viability, % of control": "108% (inactive)"}, {"smiles": "OCCN1CCN(CC/C=C2/c3ccccc3Sc3ccc(C(F)(F)F)cc32)CC1", "Potency": "21.1 µM (active)"}, {"smiles": "CN[C@@H]1[C@@H](O)[C@@H](O[C@@H]2[C@H](O)[C@H](O[C@H]3OC(CN)=CC[C@H]3N)[C@@H](N)C[C@H]2N)OCC1(C)O", "note": "(stereo not given in full)", "viability, % of control": "108% (inactive)"}, {"smiles": "N=C1CCCN1Cc1[nH]c(=O)[nH]c(=O)c1Cl", "viability, % of control": "98.1% (inactive)"}, {"smiles": "CN(C)CCOc1ccc(/C(=C(/CCCl)c2ccccc2)c2ccccc2)cc1", "Potency": "13.2 µM (active)"}, {"smiles": "CC(=O)OCC[N+](C)(C)C", "viability, % of control": "83% (inactive)"}, {"smiles": "CC(C)(O)CC[C@@H](O)[C@](C)(O)[C@H]1CC[C@@]2(O)C3=CC(=O)[C@@H]4C[C@@H](O)[C@@H](O)C[C@]4(C)[C@H]3CC[C@]12C", "viability, % of control": "82.2% (inactive)"}, {"smiles": "Nc1c2c(nc3c1CCC3)CCCC2", "viability, % of control": "85.5% (inactive)"}, {"smiles": "NCC1CCC(C(=O)O)CC1", "note": "(stereo not given)", "viability, % of control": "91.6% [at 17.3 µM] (inactive)"}, {"smiles": "C[C@]12CC[C@@H]3c4ccc(O)cc4CC[C@H]3[C@@H]1CC[C@@H]2O", "Potency": "14.8 µM (active)"}, {"smiles": "COC(=O)[C@H]1[C@@H](O)[C@@]2(O)c3c(OC)cc(O[C@@H]4O[C@@H]([C@@H](O)CO)CO[C@H]4OC)cc3O[C@@]2(c2ccc(OC)cc2)[C@@H]1c1ccccc1", "Potency": "1.66 µM (active)"}, {"smiles": "CCC(=O)N1CCOc2c(cc(-c3cc(OC)cc(OC)c3)cc2C(=O)N[C@H]2CCCN(C)C2)C1", "Potency": "9.34 µM (active)"}, {"smiles": "O=C(Nc1ccc(Oc2ccc(Cl)cc2)c(Cl)c1)c1cc(I)cc(I)c1O", "viability, % of control": "72.6% (inactive)"}, {"smiles": "CN(C)CCCN1c2ccccc2CCc2ccc(Cl)cc21", "Potency": "10.6 µM (active) and 14.8 µM (active)"}, {"smiles": "Cc1nnc(C[C@@H]2C=C(c3ccc(Cl)cc3)c3ccccc3-n3c(C)nnc32)o1", "Potency": "0.296 µM (active)"}, {"smiles": "CCCNC(C)C(=O)Nc1c(C)csc1C(=O)OC", "note": "(stereo not given)", "viability, % of control": "95.3% (inactive)"}, {"smiles": "C[C@@H](Nc1ncnc2[nH]c(-c3ccc(O)cc3)cc12)c1ccccc1", "Potency": "5.17 µM (active) and 10.5 µM (active)"}, {"smiles": "C=CC(=O)Nc1cc(Nc2nccc(-c3cn(C)c4ccccc34)n2)c(OC)cc1N(C)CCN(C)C", "Potency": "0.934 µM (active)"}, {"smiles": "O=C(O)C(Cc1cc(I)c(O)c(I)c1)c1ccccc1", "note": "(stereo not given)", "viability, % of control": "80.1% (inactive)"}, {"smiles": "C=CC(=O)N1CC(N2CCN(C(=O)CNc3cc(C4(C)CC4)c(Cl)cc3O)CC2)C1", "Potency": "16.6 µM (active)"}, {"smiles": "C[N+](C)(CCOc1ccccc1)Cc1cccs1", "viability, % of control": "61.7% (inactive)"}, {"smiles": "Cc1cc(F)c(C(=O)Nc2cccc(-c3nncn3C(C)C)n2)cc1-n1cnc(C2CC2)c1", "Potency": "5.25 µM (active)"}, {"smiles": "c1ccc(-c2cc(CCC3CCNCC3)c3ccccc3n2)cc1", "Potency": "6.61 µM (active)"}, {"smiles": "C[C@H]1O[C@H](O[C@H]2[C@H](O)[C@@H](O)[C@@H](O[C@H]3[C@H](O)[C@@H](O)C(O)O[C@@H]3CO)O[C@@H]2CO)[C@H](O)[C@@H](O)[C@@H]1N[C@H]1C=C(CO)[C@@H](O)[C@H](O)[C@H]1O", "note": "(stereo not given in full)", "viability, % of control": "89.2% (inactive)"}, {"smiles": "CCOC(=O)c1cnc2c(cnn2CC)c1NN=C(C)C", "viability, % of control": "71.1% (inactive)"}, {"smiles": "CN1CCC[C@@H]1c1cccnc1", "viability, % of control": "94% (inactive)"}, {"smiles": "CC(C)(C)C(O)/C=C/c1ccc2c(c1)OCO2", "note": "(stereo not given)", "viability, % of control": "87.6% (inactive)"}, {"smiles": "C/C=C/C/C=C/CCC(=O)[C@H]1O[C@H]1C(N)=O", "Potency": "6.61 µM (active)"}, {"smiles": "O=C1CC2(CCCC2)CC(=O)N1CCNCC1COc2ccccc2O1", "note": "(stereo not given)", "viability, % of control": "67.9% (inactive)"}, {"smiles": "Cc1ccc(Nc2nnc(Cc3ccncc3)c3ccccc23)cc1Br", "Potency": "10.5 µM (active)"}, {"smiles": "C[C@@H](Oc1cc(C(=O)Nc2ccc(C(=O)N3CCN(C)CC3)cc2)nnc1N)c1c(Cl)ccc(F)c1Cl", "Potency": "2.63 µM (active)"}, {"smiles": "CC(O)C(=O)O", "note": "(stereo not given)", "viability, % of control": "86.2% (inactive)"}, {"smiles": "CCCCC1(COC(=O)CCC(=O)O)C(=O)N(c2ccccc2)N(c2ccccc2)C1=O", "viability, % of control": "83.9% (inactive)"}, {"smiles": "CCCCCCCCCCCCCCCC[N+](C)(C)CC", "Potency": "0.668 µM (active)"}, {"smiles": "C#C[C@]1(O)CC[C@H]2[C@@H]3CCc4cc(O)ccc4[C@H]3CC[C@@]21C", "Potency": "inactive and 7.42 µM (active)"}, {"smiles": "CN(C)C[C@@H]1CCn2cc(c3ccccc32)C2=C(C(=O)NC2=O)c2cn(c3ccccc23)CCO1", "Potency": "0.417 µM (active)"}]}]}
